# CYP2C9 activ = human CYP2C9 activators, primary screen, biochemical, luminescence; activation factor at 5 µM; Cytochrome P450 2C9 (Homo sapiens), P11712; AID 1024, 2008; 96,000 compounds, 1.4% hits; recombinant CYP2C9, luciferin-H conversion; stronger effect = higher value; factor 1 = untreated enzyme, 0 = blocked;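 active means activation factor of 2 or more for CYP2C9 at a 5 µM dose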;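 further: 0 = sulfaphenazole-blocked wells and 1 = vehicle-only wells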
# Target sequence (P11712 whole entry, looked up): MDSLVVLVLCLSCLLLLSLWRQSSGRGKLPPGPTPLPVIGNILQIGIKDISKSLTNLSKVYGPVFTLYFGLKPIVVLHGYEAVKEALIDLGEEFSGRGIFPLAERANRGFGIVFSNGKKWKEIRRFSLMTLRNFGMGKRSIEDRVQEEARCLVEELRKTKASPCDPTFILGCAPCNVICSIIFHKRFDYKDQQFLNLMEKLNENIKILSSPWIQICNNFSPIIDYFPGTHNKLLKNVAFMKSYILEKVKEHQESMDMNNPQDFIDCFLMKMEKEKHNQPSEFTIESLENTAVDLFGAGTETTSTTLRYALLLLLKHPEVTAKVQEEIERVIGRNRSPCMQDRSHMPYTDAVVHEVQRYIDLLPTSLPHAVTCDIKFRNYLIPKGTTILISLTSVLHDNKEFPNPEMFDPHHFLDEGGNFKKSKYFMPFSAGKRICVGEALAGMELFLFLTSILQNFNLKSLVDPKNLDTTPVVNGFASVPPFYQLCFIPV
# sEH inhibitor = soluble epoxide hydrolase inhibitors, primary screen, biochemical, human sEH | Bifunctional epoxide hydrolase 2 (Homo sapiens), P34913 | recombinant human sEH enzymatic activity assay | inhibition, % at 2 µM | 91,000 compounds, 0.34% hits | AID 707, 2007; in the data active means inhibition above about 80%
# CYP2C9 inhib = blockers of cytochrome P450 2C9 activity – biochemical, luminescence, ADME assay, primary screen; P11712; CYP2C9 Supersomes, luciferin-H conversion; inhibition, % at 5 µM; 96,000 compounds, 20% hits;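 active means blocking of liver enzyme CYP2C9 beyond about 50% at 5 µM, limit read from the data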
# CYP2C19 inh = blockers of cytochrome P450 2C19 activity – biochemical, luminescence, ADME assay, primary screen | CYP2C19 Supersomes, luciferin-H EGE luminescence, 30 min | AID 778, 2007 | inhibition, % at 5 µM | 96,000 compounds, 21% hits | P33261;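 active means CYP2C19 inhibition above a set limit at 5 µM in the primary screen, cut at about 50% in these data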;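 further: plate controls were negative control wells for no effect and 2.5 mM tranylcypromine positive control for full effect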
# sEH act = soluble epoxide hydrolase activators, primary screen, biochemical, human sEH; Bifunctional epoxide hydrolase 2 (Homo sapiens), P34913; purified human sEH enzymatic activity, activator screen; activation, % at 2 µM; 91,000 compounds, 0.04% hits; AID 717, 2007; in the data active means activation above about 37%
# CYP2C19 activ = human CYP2C19 activators, primary screen, biochemical, luminescence | Cytochrome P450 2C19 (Homo sapiens), P33261 | recombinant CYP2C19, luciferin-H EGE luminescence; stronger effect = higher value; 0 = fully inhibited enzyme, 1 = untreated enzyme | activation factor at 5 µM | 96,000 tested, under 10 active | AID 1025, 2008;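 active means activation factor of at least 2 at 5 µM in the primary screen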;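 further: 0 = wells with 2.5 mM tranylcypromine and 1 = vehicle-only wells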
# Starred values were filed as active, the others as inactive; nt = no result given. Rows were chosen to be rich in hits. Some 27% of all compounds tested hit in one or more screens of this group.
SMILES,CYP2C9 activ,sEH inhibitor,CYP2C9 inhib,CYP2C19 inh,sEH act,CYP2C19 activ
Cc1ccc(OCC(=O)c2ccc3c(c2)CCCC3)cc1C,1.4,-1.4,-39.6,1.5,1.1,1
Cc1cc(C)n2cc(CSCc3ccco3)nc2n1,0.3,3.7,69.8*,8.8,-0.8,0.9
CSCCC(NS(=O)(=O)c1ccc(Cl)cc1)C(=O)OCC(=O)NC12CC3CC(CC(C3)C1)C2 (stereo unspecified),0.4,24.6,60.6*,24.6,-23.5,0.8
Cc1nc(SCC(=O)NCc2ccc3c(c2)OCO3)c(C#N)c2c1CCCC2,0.1,nt,86.7*,84.3*,nt,0.2
Cc1ccc(C2CC(c3cccs3)n3nc(N)nc3N2)cc1 (stereo unspecified),0.8,10.3,21.2,50.8*,-12.1,0.5
CCn1c(SCC(=O)Nc2nc(C)c(C(=O)OC)s2)nnc1C(C)C,0.7,nt,34.0,50.0*,nt,0.5
O=C(CCN1C(=O)c2ccccc2C1=O)Nc1sc2c(c1C(=O)NCc1ccco1)CCCC2,0.1,-11.8,92.1*,75.9*,14.3,0.2
COc1ccc(NCC(=O)Nc2ccccc2C#N)cc1Cl,0.4,-11.7,59.0*,94.9*,13.8,0.1
O=C(NC1CCCCC1)c1ccc(CN2CCOCC2)cc1,0.9,-10.2,11.2,-16.8,5.5,1.2
CCS(=O)(=O)Nc1ccc(NC(C)=O)cc1,1.1,-2.3,-8.1,-12.5,5.4,1.1
CN(c1cccc(NC(=O)CCSc2ccccc2)c1)S(C)(=O)=O,0.3,15.5,68.1*,78.2*,-16.0,0.2
CCC(=O)N(C)/C=C1\Sc2ccccc2C1=O,0.9,9.7,10.0,20.2,-7.0,0.8
COc1ccc(C2CC(=O)C=C(NCCC(C)C)C2)cc1 (stereo unspecified),nt,3.5,nt,nt,2.2,nt
NCCc1nnc(SCc2ccccc2)o1,0.3,-19.2,65.7*,78.7*,19.5,0.2
c1ccc2c(c1)oc1c(Nc3ccc4c(c3)OCO4)ncnc12,0.6,-4.7,44.8,53.7*,2.7,0.5
COCCn1c(SCC(=O)Nc2cc(C)cc(C)c2)nnc1C(C)C,0.8,-4.7,21.2,60.7*,3.3,0.4
Cc1ccc(S(=O)(=O)N2CCSC2c2ccco2)cc1 (stereo unspecified),0.7,nt,26.7,96.0*,nt,0
COc1ccc(-c2noc(CSc3ccccc3)n2)cc1OC,0.8,5.9,20.9,31.1,-4.7,0.7
CCOc1ccc(NC(=O)C2CCCN(S(=O)(=O)c3c(C)nn(C)c3C)C2)cc1 (stereo unspecified),0.9,54.7,11.1,-2.9,-53.1,1
Cc1cc(C)n(-c2nnc(C)n2/N=C/c2ccco2)n1,1.1,1.1,-12.8,-1.5,-2.9,1
Cc1nc2sc(C(c3cccs3)N3CC(C)CC(C)C3)c(O)n2n1 (stereo unspecified),1.1,1.3,-14.4,67.4*,-1.3,0.3
COc1ccc(-c2cc(=O)oc3c(C)c(OCc4nn[nH]n4)ccc23)cc1,0,3.4,97.1*,78.7*,-3.4,0.2
COCCNc1oc(-c2ccccc2Cl)nc1C#N,0.3,2.6,69.0*,87.5*,-0.4,0.1
CC(C(=O)Oc1ccc2c(c1)OCO2)N1C(=O)c2ccccc2C1=O (stereo unspecified),0.6,nt,42.0,61.7*,nt,0.4
CCOC(=O)Nc1sc2c(c1C#N)CCC(C)C2 (stereo unspecified),nt,4.3,nt,nt,-5.9,nt
SMILES,CYP2C9 activ,sEH inhibitor,CYP2C9 inhib,CYP2C19 inh,sEH act,CYP2C19 activ
Cc1cc(C(=O)CSc2nn3c(=O)c(C(C)(C)C)nnc3s2)c(C)n1-c1ccc(F)cc1,0.4,4.9,57.7*,31.3,-1.5,0.7
Cc1cc(-c2ccccc2)nc2cc(C(=O)N(Cc3ccccc3)Cc3ccccc3)nn12,nt,-6.5,nt,nt,12.4,nt
COC(=O)C1=C(C)NC2=C(C(=O)C(C(=O)OC)C(c3ccc(OC)cc3)C2)C1c1ccccn1 (stereo unspecified),1,-5.1,4.9,5.4,5.8,0.9
O=C(CCc1nc2ccccc2[nH]c1=O)OCC(=O)N1CCc2ccccc21,0.7,5.2,28.2,23.5,-3.6,0.8
CC1CC(C)CN(S(=O)(=O)c2ccc(C(=O)NCCCn3ccnc3)cc2)C1 (stereo unspecified),0.1,nt,89.5*,32.5,nt,0.7
CCOCCCNC(=O)N[C@@H](C)C(=O)OC,1,-9.6,-0.9,-1.5,7.7,1
CCn1c(=O)c(C(=O)NCc2ccc(OC)c(OC)c2)c(O)c2ccccc21,0,-0.9,95.4*,40.0,1.9,0.6
Cc1ccc(-n2c(C)nnc2SCC(=O)N2CCc3ccccc3C2)cc1C,nt,-7.2,nt,2.2,7.9,1
Cc1ccc(OC(C)c2nnc(N)s2)cc1Cl (stereo unspecified),0.5,-15.4,47.5,67.8*,13.2,0.3
CC1(C2(O)CC(c3ccccc3)ON2)CCCCC1 (stereo unspecified),0.8,-14.5,15.7,53.7*,12.5,0.5
COC(=O)c1ccc(CSc2ccc3nnc(-c4cccc(F)c4)n3n2)o1,0.2,11.8,83.2*,37.2,-8.6,0.6
CCc1nnc(NS(=O)(=O)c2ccc(N3C(=O)C4CC=C(Cl)CC4C3=O)cc2)s1 (stereo unspecified),0.5,8.7,50.2*,13.3,-7.4,0.9
C=CCn1c(N)c(C(=O)NCCC2=CCCCC2)sc1=S,0.8,54.2,21.8,4.9,-53.6,1
Cc1noc(/C=C/c2ccco2)c1S(=O)(=O)N1CCC(C(=O)NCc2ccco2)CC1,0.8,nt,21.4,3.7,nt,1
Cc1ccc(C(=O)N(CC(=O)NC2CCCCC2)c2ccccc2C)s1,0.4,49.5,62.1*,45.9,-48.5,0.5
COc1ccc(OC)c(C(c2nnnn2Cc2ccccc2)N2CCN(C3CCCCC3)CC2)c1 (stereo unspecified),0.9,nt,8.5,0.6,nt,1
O=C(NCCOc1nc(N2CCOCC2)nc(N2CCOCC2)n1)Nc1ccc(Cl)cc1,0.8,12.9,15.7,30.6,-11.2,0.7
CC(=O)Nc1nc(C)nc(C)c1C(C)=O,1,-1.8,-1.2,0.8,3.7,1
O=C(c1cc(C2CC2)on1)N1CCOCC1,1.1,-1.6,-5.1,-3.2,6.0,1
CCn1nc(NC(=O)c2ccncc2)c2cc3cccc(C)c3nc21,0.6,15.1,36.7,41.2,-13.6,0.6
O=C(Cn1ncc2c(=O)oc3ccccc3c21)NCCC1=CCCCC1,0.8,-5.8,24.5,59.3*,8.0,0.4
O=C(NC(=O)c1ccc(Cl)cc1)Nc1cc(N2CCCCC2)ncn1,nt,2.9,nt,nt,-4.6,nt
COc1cc(S(=O)(=O)N2CCCC3(CCCCC3)C2)ccc1-n1cnnn1,1,-5.0,-3.5,39.1,3.1,0.6
